Results filed as inconclusive are left out. This is one part of the list. The source made the active and inactive calls. Unless noted, the call rests on the fitted dose curve; in most records, active means well fitted curve in the direction sought with a large enough effect; inconclusive means small, poorly fitted or top-dose-only effect, or another doubt; inactive means no such curve, though single readings can be large; an effect the other way counts as inactive or inconclusive.
What was measured:
[1] = molecular target: DNA repair nuclease/redox regulator APEX1 (Homo sapiens) (UniProt P27695); assay: Confirmation qHTS Assay for Inhibitors of the Human Apurinic/apyrimidinic Endonuclease 1 (APE1) (AID 2572); conditions: purified APE1, fluorogenic abasic-site DNA cleavage; further: potency means the concentration at half of the fitted maximal effect; nearly all actives have a fitted effect of over 30% in size
In short: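 Confirmation qHTS in dose-response format: APE1 exposed to compound 15 min at RT, then reaction started with 50 nM final TAMRA/BHQ-2 abasic substrate. Three fluorescence reads 60 s apart; endpoint minus initial read gives progress.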

[2] = molecular target: DNA repair nuclease/redox regulator APEX1 (Homo sapiens) (UniProt P27695); assay: qHTS FP-Based Assay for Inhibitors of the Human Apurinic/apyrimidinic Endonuclease 1 (APE1) (AID 2573); further: on the % scale 0 is the no-effect control and ±100 the full control effect
From the text: The apurinic/apyrimidinic endonuclease APE1 is the primary mammalian enzyme responsible for the removal of abasic (or AP) sites in DNA and functions centrally in the base excision DNA repair (BER) pathway. […] Thus, targeting APE1 could improve the efficacy of current treatment paradigms by promoting selective sensitization or protection of diseased and normal cells, respectively.
In order to gain insight into the mode of action of confirmed APE1 inhibitors, we implemented a miniaturized fluorescence polarization assay designed to report on compounds which competitively displace ds-DNA substrate. The fluorescence polarization assay has been implemented in 384- and 1536-well format for binding of TAMRA-labeled double-stranded DNA probe not containing a quencher. The binding of protein to DNA is inhibited by ATA, a general inhibitor of APE1 activity.
See also related primary fluorogenic assay (AID 2517). […]
Three uL of enzyme were dispensed to 1536-well Greiner black solid bottom plates. […] The plates were immediately transferred into ViewLux High-throughput CCD imager (Perkin-Elmer) in order to measure the reaction progress in kinetic mode (three reads every 60 seconds) using 525 nm excitation and 598 nm emission fluorescence protocol. The fluorescence intensity difference between the third and the first time points was used to compute reaction progress.

Furin (Homo sapiens) = Furin (Homo sapiens) (UniProt P09958); assay: Furin counterscreen qHTS for Zika virus inhibitors (AID 1347149); further: nearly all actives have a fitted effect of over 70% in size; further: potency means the concentration at half of the fitted maximal effect;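 on activity change, negative = inhibition: purified recombinant full-length human furin enzyme at 5 nM; fluorescence gain from furin cutting a BOC-RVRR-AMC peptide substrate over 15 min; top concentration of the series differs between compounds; plate controls were no-inhibitor control for no effect and no-enzyme control for full effect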
In short: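 Counterscreen measures cleavage of 2 microM BOC-RVRR-AMC, below its ~15 microM Km, by 5 nM full-length human furin at pH 7.0 after a 15-min compound preincubation. Inhibition derives from the 15-min fluorescence increase at 37C.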

[3] = Confirmatory screen GU Rhodamine qHTS for Zika virus inhibitors qHTS (AID 1347157); further: nearly all actives have a fitted effect of over 70% in size; further: potency means the concentration at half of the fitted maximal effect
In short: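 Percent inhibition derives from the 15-min fluorescence change (ex 480, em 540 nm), normalized to no-enzyme and no-inhibitor wells. Reactions contained 25 nM NS2B-NS3 complex and 1.5 microM substrate in 10 mM Tris-HCl pH 8.0.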

[4] = ZIKV-mCherry secondary qHTS for Zika virus inhibitors (AID 1347158); on activity change, negative = inhibition: top concentration of the series differs between compounds
In short: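 Compounds were tested in Vero monkey kidney cells infected with recombinant mCherry-expressing Zika virus at MOI 1 for 48-72 h at 37 °C. Fixed cells were nuclear-stained and imaged, and infection rate was taken as the fraction of mCherry-positive cells.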

[5] = Confirmatory screen NINDS Rhodamine qHTS for Zika virus inhibitors (AID 1347161); further: nearly all actives have a fitted effect of over 60% in size; further: potency means the concentration at half of the fitted maximal effect
In short: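 Percent inhibition, normalized to uninhibited and enzyme-free controls, is fitted to a 4-parameter Hill equation. Fluorescence change comes from a 15-min cleavage of 1.5 microM bis-peptide Rhodamine110 substrate by 25 nM linked NS2B-NS3 at room temperature.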

[6] = tested on: Zika virus NS2B-NS3 protease (linked); assay: 384 well plate NINDS AMC confirmatory qHTS for Zika virus inhibitors (AID 1347163); further: nearly all actives have a fitted effect of over 50% in size; further: potency means the concentration at half of the fitted maximal effect;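 on activity change, negative = inhibition: linked protease at 5 30 or 60 nM final depending on run; fluorescence of AMC released from Ac-VKTGKR-AMC peptide cleaved by the protease; top concentration of the series differs between compounds; 0% = no-inhibitor control and -100% = no-enzyme control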
In short: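 Fluorescence at 355/460 nm was read after 25 minutes of cleavage of 30 microM Ac-VKTGKR-AMC at room temperature, in the dark. Before substrate addition, compounds (up to 1 mM final) sat ~15 minutes with 5, 30 or 60 nM linked protease. Signals were normalized to no-enzyme and no-inhibitor wells.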

[7] = tested on: Zika virus NS2B-NS3 protease (linked construct); assay: 384 well plate NINDS Rhodamine confirmatory qHTS for Zika virus inhibitors (AID 1347164);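 further: fluorescence from protease cleavage of Ac-LKRR-rhodamine 110 substrate; nearly all actives have a fitted effect of over 65% in size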; further: potency means the concentration at half of the fitted maximal effect
In short: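 Enzyme (final 5/30/60 nM) + cpd (DMSO), ~15 min; add Ac-LKRR-Rd 10 microM final; 25 min RT, dark; FI ex 485/em 538; normalized to no-enzyme, no-inhibitor ctrls; aprotinin intraplate ctrl.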

[8] = Tertiary RLuc qRT-PCR qHTS assay for Zika virus inhibitors (AID 1347169); further: top concentration of the series differs between compounds; on the % scale 0 is the no-effect control and ±100 the full control effect; nearly all actives have a fitted effect of over 55% in size
In short: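 Vero, 1,000 cells/well, o/n 37 C; cpd pinned in DMSO; ZIKV-RLuc Cambodian, MOI 1-2, 48-72 h 37 C; live-cell RLuc substrate, lum read at 1-1.5 h.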

[9] = Primary qHTS for small molecule stabilizers of the endoplasmic reticulum resident proteome: Secreted ER Calcium Modulated Protein (SERCaMP) assay (AID 1508630); further: on the % scale 0 is the no-effect control and ±100 the full control effect
In short: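 The SH-SY5Y reporter protocol was run at 3 concentrations up to 38.3 uM (primary) or 11 concentrations (follow-up): 16 h compound, 100 nM thapsigargin for 4 h, then extracellular luciferase luminescence.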

[10] = tested on: Zika virus NS2B-NS3 protease (linked construct); assay: Confirmatory screen NINDS AMC qHTS for Zika virus inhibitors (AID 1347152); further: nearly all actives have a fitted effect of over 70% in size;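 on activity change, negative = inhibition: AMC fluorescence gain from cleaved Bz-Nle-KRR-AMC substrate over 15 min; top concentration of the series differs between compounds; 0% = no-inhibitor control and -100% = no-enzyme control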
In short: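 Enzyme (1 nM, linked construct) was preincubated with compound for 15 minutes at room temperature in 10 mM Tris-HCl pH 8.0 with 0.01% Tween 20. Bz-Nle-Lys-Arg-Arg-AMC was then added to 10 microM, and AMC fluorescence was recorded immediately and after 15 minutes.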

[11] = tested on: Zika virus NS2B-NS3 protease; assay: Primary screen GU AMC qHTS for Zika virus inhibitors (AID 1347154); further: nearly all actives have a fitted effect of over 70% in size;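 on activity change, negative = inhibition: 0% = no-inhibitor control and -100% = no-enzyme control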
In short: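 Unlinked Zika NS2B hydrophilic domain/NS3 protease domain noncovalent complex (25 nM final) in 10 mM Tris-HCl pH 8.0, 0.01% Tween 20, with AMC peptide substrate. Fluorescence (ex 340, em 450 nm) change over 15 min, room temperature; percent inhibition fitted to 4-parameter Hill equation.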

[12] = molecular target: Glucocorticoid receptor (Homo sapiens) (UniProt P04150); assay: GR-GFP Redistribution (AID 450;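 active means compounds whose dose series gives a full or clear partial fitted curve of increased nuclear translocation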; further: potency means the concentration at half of the fitted maximal effect); conditions: U2OS GR-GFP nuclear translocation, laser cytometry, 2 h
[13] = molecular target: Glucocorticoid receptor (Homo sapiens) (UniProt P04150); assay: GR-EFC Redistribution (AID 451; calls by dose curve; further: potency means the concentration at half of the fitted maximal effect); conditions: CHO-K1 GR-EFC translocation, beta-gal luminescence, 2 h
In short: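 CHO-K1 cells stably expressing nuclear-localized β-gal enzyme acceptor and GR fused C-terminally to the enzyme donor fragment; ligand-driven nuclear translocation restores β-gal by complementation. Compounds titrated up to 46 uM final, 2 h at 37 °C; luminescence read.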

[14] = molecular target: Mitogen-activated protein kinase 10 (Mus musculus) (UniProt Q61831); assay: JNK3 AlphaScreen Assay (AID 530; active means well fitted curve in either direction with a large enough effect, not every such curve was filed as active;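 further: kinase came from lysate of stimulated human HepG2 cells; signal reports phosphorylation of biotinylated GST-cJun 1-79 at Ser73 with 10 µM ATP; series mostly up to about 57 µM; on the % scale 0 is the no-effect control and ±100 the full control effect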)
In short: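 Phosphorylation of biotinylated GST-cJun(1-79) at Ser73 is measured by AlphaScreen proximity luminescence. Enzyme is JNK3 in HepG2 lysates activated with interleukin-1beta and tumor necrosis factor alpha; ATP is 10 uM final.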

[15] = molecular target: Cytochrome P450 3A4 (Homo sapiens) (UniProt P08684); assay: qHTS Assay for Activators of Cytochrome P450 3A4 (AID 885); further: nearly all actives have a fitted effect of over 65% in size
In short: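 CYP3A4 activity: Luciferin-PPXE O-dealkylation, 25uM substrate, 200mM KPO4, RT throughout. Read-out is luciferase luminescence; higher values reflect activation.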

[16] = molecular target: DNA dC->dU-editing enzyme APOBEC-3G (Homo sapiens) (UniProt Q9HC16); assay: qHTS for inhibitors of Vif-A3G interactions: Validation (AID 588379); further: 0% is about no effect
In short: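 Yellow fluorescence (Ex 488, Em 500-530) of Vif-coexpressing HeLa A3G-eYFP cells, scanned by Acumen cytometer, reports blocked A3G degradation. Cells plated at 700/well overnight at 37 deg C before compound addition, then a further overnight compound incubation at 37 deg C.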

[17] = Vero cells viability qHTS for Zika virus inhibitors (AID 1347167); further: on the % scale 0 is the no-effect control and ±100 the full control effect
In short: (§1)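 To flag cytotoxic protease inhibitors, viability is measured by ATP-dependent luminescence (CellTiter Glo) after cells attached overnight receive compound for 24 to 48 hours in DMEM with 4% FBS.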

[18] = HepG2 cells viability qHTS for Zika virus inhibitors (AID 1347168); further: on the % scale 0 is the no-effect control and ±100 the full control effect
In short: as §1

[19] = molecular target: Rap guanine nucleotide exchange factor 3 (Homo sapiens) (UniProt O95398); assay: Confirmatory qHTS for antagonist of cAMP-regulated guanine nucleotide exchange factor 3 (EPAC1) (AID 1645880); further: nearly all actives have a fitted effect of over 55% in size
In short: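 Released BODIPY-GDP fluoresces less than Rap1-bound BODIPY-GDP; the signal is followed at 480/540 nm at 5-min intervals over 30 min, after 5 min at room temperature. Reactions contain 100 nM EPAC1, 250 nM RAP1B-BODIPY-GDP and 50 uM GDP; results are normalized to ATA and DMSO.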

[20] = molecular target: Rap guanine nucleotide exchange factor 3 (Homo sapiens) (UniProt O95398); assay: Confirmatory qHTS for agonist of cAMP-regulated guanine nucleotide exchange factor 3 (EPAC1) (AID 1645881);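 further: EPAC1 catalysed release of BODIPY-GDP from Rap1B seen as fluorescence loss; 100% = effect of cAMP agonist control; nearly all actives have a fitted effect of over 75% in size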
[21] = molecular target: Rap guanine nucleotide exchange factor 4 (Homo sapiens) (UniProt Q8WZA2); assay: Confirmatory qHTS for antagonist of cAMP-regulated guanine nucleotide exchange factor 4 (EPAC2) (AID 1645885); further: on the % scale 0 is the no-effect control and ±100 the full control effect; nearly all actives have a fitted effect of over 25% in size
[22] = molecular target: Rap guanine nucleotide exchange factor 4 (Homo sapiens) (UniProt Q8WZA2); assay: Confirmatory qHTS for agonist of cAMP-regulated guanine nucleotide exchange factor 4 (EPAC2) (AID 1645884);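 further: nucleotide exchange releases bodipy-GDP from Rap1 and this lowers its fluorescence; on the % scale 0 is the no-effect control and ±100 the full control effect; nearly all actives have a fitted effect of over 65% in size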
[23] = molecular target: Rap guanine nucleotide exchange factor 3 (Homo sapiens) (UniProt O95398); assay: Counterscreen qHTS for antagonist of cAMP-regulated guanine nucleotide exchange factor 3 (EPAC1) (AID 1645888); further: % of control where 0% means no effect
In short: (§2)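 Measured: fluorescence of BODIPY-GDP bound to Rap1B, which falls as exchange proceeds. Conditions include 50 uM competing GDP, 5 and 30 min reads, and a later cAMP challenge for antagonist detection.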

[24] = molecular target: Rap guanine nucleotide exchange factor 3 (Homo sapiens) (UniProt O95398); assay: Counterscreen qHTS for agonist of cAMP-regulated guanine nucleotide exchange factor 3 (EPAC1) (AID 1645889); further: % of control where 0% means no effect; nearly all actives have a fitted effect of over 40% in size
In short: as §2

Chain of Furin (Homo sapiens) (P09958 whole entry, looked up): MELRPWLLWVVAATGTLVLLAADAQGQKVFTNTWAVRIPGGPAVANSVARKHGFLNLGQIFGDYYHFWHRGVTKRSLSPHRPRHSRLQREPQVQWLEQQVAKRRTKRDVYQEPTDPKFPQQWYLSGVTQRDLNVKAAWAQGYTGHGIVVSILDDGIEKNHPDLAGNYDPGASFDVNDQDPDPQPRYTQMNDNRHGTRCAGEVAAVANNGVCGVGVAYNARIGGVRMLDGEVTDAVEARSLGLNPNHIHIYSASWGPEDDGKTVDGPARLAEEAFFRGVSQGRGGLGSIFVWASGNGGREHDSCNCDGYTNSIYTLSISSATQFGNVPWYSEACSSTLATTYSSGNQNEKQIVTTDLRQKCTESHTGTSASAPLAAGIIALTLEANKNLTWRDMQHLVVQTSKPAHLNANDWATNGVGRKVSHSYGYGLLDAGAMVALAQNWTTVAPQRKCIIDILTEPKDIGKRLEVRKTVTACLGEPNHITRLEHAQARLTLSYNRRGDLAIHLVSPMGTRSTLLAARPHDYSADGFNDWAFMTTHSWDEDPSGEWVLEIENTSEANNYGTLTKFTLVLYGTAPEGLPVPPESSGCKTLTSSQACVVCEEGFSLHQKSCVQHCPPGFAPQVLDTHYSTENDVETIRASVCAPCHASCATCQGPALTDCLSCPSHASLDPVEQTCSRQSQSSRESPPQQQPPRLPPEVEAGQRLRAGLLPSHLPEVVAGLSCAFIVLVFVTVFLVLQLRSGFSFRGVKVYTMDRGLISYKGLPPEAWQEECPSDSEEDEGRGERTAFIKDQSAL
Chain of Rap guanine nucleotide exchange factor 4 (Homo sapiens) (Q8WZA2 whole entry, looked up): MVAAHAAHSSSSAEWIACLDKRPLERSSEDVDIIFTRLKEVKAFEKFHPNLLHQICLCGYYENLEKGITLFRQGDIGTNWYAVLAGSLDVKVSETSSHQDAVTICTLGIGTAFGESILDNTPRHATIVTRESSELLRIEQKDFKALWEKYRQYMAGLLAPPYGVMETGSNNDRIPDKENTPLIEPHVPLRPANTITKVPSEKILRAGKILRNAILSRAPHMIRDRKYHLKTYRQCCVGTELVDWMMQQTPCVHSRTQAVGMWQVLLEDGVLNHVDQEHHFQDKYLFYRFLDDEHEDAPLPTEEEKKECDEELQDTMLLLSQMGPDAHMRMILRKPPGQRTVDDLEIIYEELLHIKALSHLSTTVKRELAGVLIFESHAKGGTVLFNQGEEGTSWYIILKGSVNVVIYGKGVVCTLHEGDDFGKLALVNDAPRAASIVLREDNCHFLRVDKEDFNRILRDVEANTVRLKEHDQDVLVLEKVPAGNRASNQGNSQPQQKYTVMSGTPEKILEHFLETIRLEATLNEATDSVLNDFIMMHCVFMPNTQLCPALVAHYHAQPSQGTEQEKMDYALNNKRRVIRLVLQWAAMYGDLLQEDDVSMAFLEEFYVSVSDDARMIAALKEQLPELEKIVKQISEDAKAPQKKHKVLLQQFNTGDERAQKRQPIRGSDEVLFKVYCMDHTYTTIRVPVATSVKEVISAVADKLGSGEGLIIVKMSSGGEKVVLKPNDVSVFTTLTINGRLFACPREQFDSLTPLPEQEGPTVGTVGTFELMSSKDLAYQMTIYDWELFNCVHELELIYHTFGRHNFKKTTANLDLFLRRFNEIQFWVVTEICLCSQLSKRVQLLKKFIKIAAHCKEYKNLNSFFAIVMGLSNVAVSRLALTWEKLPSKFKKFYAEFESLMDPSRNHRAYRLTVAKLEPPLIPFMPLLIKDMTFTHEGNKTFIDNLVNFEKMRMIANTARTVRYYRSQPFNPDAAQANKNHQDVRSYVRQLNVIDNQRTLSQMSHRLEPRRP
Chain of Rap guanine nucleotide exchange factor 3 (Homo sapiens) (O95398 whole entry, looked up): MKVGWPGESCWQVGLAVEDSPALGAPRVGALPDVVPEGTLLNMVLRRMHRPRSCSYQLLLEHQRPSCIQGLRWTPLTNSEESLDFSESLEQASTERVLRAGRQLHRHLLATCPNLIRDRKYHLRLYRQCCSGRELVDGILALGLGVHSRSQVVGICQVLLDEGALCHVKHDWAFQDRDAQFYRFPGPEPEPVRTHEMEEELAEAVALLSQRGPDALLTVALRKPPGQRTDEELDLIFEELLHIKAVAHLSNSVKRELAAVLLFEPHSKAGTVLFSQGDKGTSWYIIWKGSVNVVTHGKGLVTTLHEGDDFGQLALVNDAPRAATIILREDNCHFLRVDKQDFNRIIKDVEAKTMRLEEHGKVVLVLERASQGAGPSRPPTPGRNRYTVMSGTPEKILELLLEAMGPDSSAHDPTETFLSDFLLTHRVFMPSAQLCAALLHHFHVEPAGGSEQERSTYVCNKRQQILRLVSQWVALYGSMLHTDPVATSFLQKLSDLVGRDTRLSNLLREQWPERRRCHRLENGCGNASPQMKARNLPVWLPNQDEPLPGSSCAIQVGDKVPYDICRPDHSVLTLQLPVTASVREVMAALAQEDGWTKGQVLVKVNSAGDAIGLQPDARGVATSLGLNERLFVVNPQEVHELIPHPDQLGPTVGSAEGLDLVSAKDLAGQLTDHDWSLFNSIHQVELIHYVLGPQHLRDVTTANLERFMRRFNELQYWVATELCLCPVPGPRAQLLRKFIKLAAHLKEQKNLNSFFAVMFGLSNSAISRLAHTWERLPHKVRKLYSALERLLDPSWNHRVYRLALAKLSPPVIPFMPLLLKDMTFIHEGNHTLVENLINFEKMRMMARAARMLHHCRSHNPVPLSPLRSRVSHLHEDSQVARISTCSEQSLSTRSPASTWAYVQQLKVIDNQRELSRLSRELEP
Chain of Glucocorticoid receptor (Homo sapiens) (P04150 whole entry, looked up, the tested form may be a part): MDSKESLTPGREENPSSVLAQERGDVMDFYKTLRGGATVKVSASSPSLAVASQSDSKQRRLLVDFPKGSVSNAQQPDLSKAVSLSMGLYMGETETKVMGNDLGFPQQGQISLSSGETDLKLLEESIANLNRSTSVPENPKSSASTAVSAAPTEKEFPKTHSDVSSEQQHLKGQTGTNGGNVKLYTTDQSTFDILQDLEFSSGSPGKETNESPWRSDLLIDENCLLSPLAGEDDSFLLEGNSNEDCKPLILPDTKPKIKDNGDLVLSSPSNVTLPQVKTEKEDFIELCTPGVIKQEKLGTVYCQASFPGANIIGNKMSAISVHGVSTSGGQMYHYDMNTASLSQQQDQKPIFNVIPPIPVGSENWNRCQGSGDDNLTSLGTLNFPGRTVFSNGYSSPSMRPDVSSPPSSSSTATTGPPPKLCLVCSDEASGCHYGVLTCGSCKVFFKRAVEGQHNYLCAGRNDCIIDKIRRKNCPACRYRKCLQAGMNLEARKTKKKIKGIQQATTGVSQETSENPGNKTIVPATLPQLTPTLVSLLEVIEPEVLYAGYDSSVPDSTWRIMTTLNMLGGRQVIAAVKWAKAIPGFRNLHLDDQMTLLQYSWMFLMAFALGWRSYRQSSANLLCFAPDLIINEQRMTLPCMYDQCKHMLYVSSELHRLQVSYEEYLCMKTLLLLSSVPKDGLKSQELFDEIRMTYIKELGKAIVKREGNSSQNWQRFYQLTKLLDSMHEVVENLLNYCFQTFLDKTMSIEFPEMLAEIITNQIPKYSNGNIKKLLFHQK
Chain of DNA repair nuclease/redox regulator APEX1 (Homo sapiens) (P27695 whole entry, looked up): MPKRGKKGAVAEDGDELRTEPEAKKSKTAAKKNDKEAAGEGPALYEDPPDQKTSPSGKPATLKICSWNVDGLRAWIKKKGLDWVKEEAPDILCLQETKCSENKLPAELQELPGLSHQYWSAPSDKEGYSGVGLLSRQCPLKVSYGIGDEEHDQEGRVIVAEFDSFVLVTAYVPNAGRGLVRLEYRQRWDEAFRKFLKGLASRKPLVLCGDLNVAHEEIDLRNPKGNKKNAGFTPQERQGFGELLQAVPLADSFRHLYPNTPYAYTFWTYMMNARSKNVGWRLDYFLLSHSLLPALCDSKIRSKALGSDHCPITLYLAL
Chain of Cytochrome P450 3A4 (Homo sapiens) (P08684 whole entry, looked up): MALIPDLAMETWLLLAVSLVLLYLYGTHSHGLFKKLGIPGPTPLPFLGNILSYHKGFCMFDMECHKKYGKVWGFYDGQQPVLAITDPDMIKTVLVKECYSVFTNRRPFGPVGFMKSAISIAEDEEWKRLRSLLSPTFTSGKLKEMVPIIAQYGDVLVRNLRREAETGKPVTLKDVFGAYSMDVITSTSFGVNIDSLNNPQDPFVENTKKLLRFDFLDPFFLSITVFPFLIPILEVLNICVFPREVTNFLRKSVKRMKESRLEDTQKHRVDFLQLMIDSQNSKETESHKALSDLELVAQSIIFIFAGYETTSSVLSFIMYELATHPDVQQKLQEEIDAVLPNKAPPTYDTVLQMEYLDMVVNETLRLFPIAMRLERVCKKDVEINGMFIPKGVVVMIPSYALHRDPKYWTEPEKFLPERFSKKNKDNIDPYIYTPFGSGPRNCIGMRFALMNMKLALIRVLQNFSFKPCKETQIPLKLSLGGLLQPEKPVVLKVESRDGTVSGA
Chain of DNA dC->dU-editing enzyme APOBEC-3G (Homo sapiens) (Q9HC16 whole entry, looked up): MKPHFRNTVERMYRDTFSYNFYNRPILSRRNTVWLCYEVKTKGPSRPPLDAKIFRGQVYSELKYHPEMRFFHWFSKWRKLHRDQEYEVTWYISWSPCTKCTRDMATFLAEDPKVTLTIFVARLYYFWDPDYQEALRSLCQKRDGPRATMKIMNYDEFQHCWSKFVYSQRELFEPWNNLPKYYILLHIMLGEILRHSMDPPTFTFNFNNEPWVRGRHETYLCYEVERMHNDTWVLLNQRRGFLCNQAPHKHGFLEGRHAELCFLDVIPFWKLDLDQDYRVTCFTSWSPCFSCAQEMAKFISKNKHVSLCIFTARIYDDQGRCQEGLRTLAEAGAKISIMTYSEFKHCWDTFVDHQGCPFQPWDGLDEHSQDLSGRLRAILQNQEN

O=c1c(O)c(Br)ccc2c(Br)c(O)c(O)c(O)c12
inactive: outcome [2] | Potency [4] | Potency [8] | Potency [9]
active: Potency [1] 0.316 µM | Potency (Furin (Homo sapiens)) 23.5 µM | Potency [3] 39.8 µM | Potency [5] 7.94 µM | Potency [6] 158 µM | Potency [7] 89.1 µM

Cc1ccc(NC(=O)c2ccc3c(O)c(S(=O)(=O)c4ccc(Cl)cc4)c(=O)[nH]c3c2)cc1
inactive: Potency (Furin (Homo sapiens)) | Potency [4] | Potency [8]
active: Potency [3] 22.4 µM | Potency [5] 6.31 µM | Potency [6] 251 µM | Potency [7] 35.5 µM

O=C(O)c1cccc(-c2ccc(OC(F)(F)F)cc2)c1
inactive: Potency (Furin (Homo sapiens)) | Potency [10] | Potency [4] | Potency [6] | Potency [8]

O=C(O)c1cc(-c2ccc(C(F)(F)F)cc2)nc2n[nH]c(-c3ccccc3)c12
inactive: Potency [4] | Potency [6] | Potency [8]
active: Potency (Furin (Homo sapiens)) 52.7 µM | Potency [3] 63.1 µM | Potency [5] 50.1 µM | Potency [7] 141 µM

N#CC(C#N)=C(N)/C(C#N)=C/c1cc(O)c(O)c(O)c1
active: Potency [3] 44.7 µM | Potency [5] 31.6 µM | Potency [6] 112 µM
inactive: Potency (Furin (Homo sapiens)) | Potency [11] | Potency [4] | Potency [7] | Potency [8]

CCOC(=O)c1c(-c2ccccc2)oc2ccc(NS(=O)(=O)c3ccc(C(C)C)cc3)cc12
inactive: Potency [3]
active: Potency (Furin (Homo sapiens)) 46.9 µM

COc1cc(C2Nc3ccccc3-c3nnc(SCc4ccc(Cl)cc4)nc3O2)ccc1OCC(=O)O (stereo not drawn)
inactive: Potency (Furin (Homo sapiens)) | Potency [4] | Potency [8]
active: Potency [3] 28.2 µM | Potency [5] 25.1 µM | Potency [6] 282 µM | Potency [7] 79.4 µM

COc1ccc(-c2nc(C(=O)N3CCN(C)CC3)sc2-c2ccc(OC)cc2)cc1
inactive: Potency [12] > 46 µM | Potency [13] > 46 µM | Potency [14] | Potency [15] | Potency [16] | Potency [5] | Potency [17] | Potency [18] | Potency [19] | outcome [20] | Potency [21]
active: Potency (Furin (Homo sapiens)) 13.5 µM | Potency [10] 24.1 µM | Potency [11] 26.7 µM

O=C(O)c1c(-c2ccccc2)oc2ccc(OCc3ccc(Cl)c(Cl)c3)cc12
inactive: Potency [6] | Potency [8] | outcome [20] | outcome [22] | activity change, negative = inhibition [21] 10.2% [at 12.7 µM] | outcome [23] | Potency [24]
active: Potency (Furin (Homo sapiens)) 66.3 µM | Potency [3] 17.8 µM | Potency [4] 8.91 µM | Potency [5] 3.98 µM | Potency [7] 17.8 µM | Potency [19] 75.7 µM

Source: PubChem BioAssay (NCATS)
